PubChem BioAssay (Tox21)
Inconclusive results are not listed. A call without a number means that no potency is given here. Unmarked numbers belong to inactive results. Calls of active or inactive are those of the source. The call rests on the fitted dose curve; in most records, active means well fitted inhibition curve with a large enough effect in the signal ratio in the repeat runs (not every such curve was filed as active); inconclusive means weak or mixed curves, or effect the other way; inactive means no such curve, though single readings can be large or run the other way; the % refers to the signal ratio.

biological target: Estrogen receptor beta (Homo sapiens) (UniProt Q92731); test: qHTS assay to identify small molecule antagonists of the estrogen receptor beta (ER-beta) signaling pathway (AID 1259378); conditions: ER-beta-UAS-bla HEK293T, beta-lactamase FRET ratio, 16 h; series mostly up to 92.4 µM
Sequence (Q92731 whole entry, looked up): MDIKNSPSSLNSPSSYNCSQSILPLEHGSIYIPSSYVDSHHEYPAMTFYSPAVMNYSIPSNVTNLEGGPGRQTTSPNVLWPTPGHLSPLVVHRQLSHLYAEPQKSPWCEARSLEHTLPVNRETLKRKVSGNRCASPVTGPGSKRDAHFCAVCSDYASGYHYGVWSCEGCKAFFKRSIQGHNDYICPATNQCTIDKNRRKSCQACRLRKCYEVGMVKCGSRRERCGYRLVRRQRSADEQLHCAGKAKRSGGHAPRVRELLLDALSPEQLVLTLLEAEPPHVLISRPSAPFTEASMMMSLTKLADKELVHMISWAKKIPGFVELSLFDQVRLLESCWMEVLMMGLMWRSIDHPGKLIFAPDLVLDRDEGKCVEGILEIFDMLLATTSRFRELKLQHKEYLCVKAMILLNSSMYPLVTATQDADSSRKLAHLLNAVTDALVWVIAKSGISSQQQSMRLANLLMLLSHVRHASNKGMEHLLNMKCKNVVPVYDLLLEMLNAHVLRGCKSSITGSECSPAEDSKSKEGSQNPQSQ
Method in brief: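 ER-beta-UAS-bla HEK293T (GripTite) cells in 2% charcoal-stripped FBS medium were preincubated 6 hr at 37C, dosed with compound, then stimulated with 1 nM E2 (final) for 16 hr; beta-lactamase reporter read by B/G FRET fluorescence after 2 hr substrate loading.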

Row | Structure (SMILES) | Potency | activity, negative = inhibition
1 | CC(C)(C)NCC(O)COc1ccc(NC(=O)NC2CCCCC2)cc1 (configuration not stated) | inactive | 
2 | O=C(O)c1ccc2cc(O)ccc2c1 | inactive | 
3 | CC(C(=O)O)c1ccc2c(c1)Cc1cccnc1O2 (configuration not stated) | inactive | 
4 | CC(O)CN (configuration not stated) | inactive | 
5 | CCCCCC1CCC(=O)O1 (configuration not stated) | inactive | 
6 | OCCc1ccncc1 | inactive | 
7 | CCCCOC(=O)C(C)Oc1ccc(Oc2ccc(C(F)(F)F)cn2)cc1 (configuration not stated) | inactive | 
8 | O=Cc1ccc(Cl)c([N+](=O)[O-])c1 | inactive | 
9 | CCC(CC)C(=O)O | inactive | 
10 | Nc1ccc(F)cc1F | inactive | 
11 | CCOC(OCC)OCC | inactive | 
12 | CCCC1CCCC(=O)O1 (configuration not stated) | inactive | 
13 | C=C[Si]1(C)O[Si](C)(C=C)O[Si](C)(C=C)O[Si](C)(C=C)O1 (configuration not stated) | inactive | 
14 | CCOC(C)OCC | inactive | 
15 | C=CCCC | inactive | 
16 | O=C(c1ccco1)N1CCNCC1 | inactive | 
17 | COC(=O)c1cc(Cl)ccc1[N+](=O)[O-] | inactive | 
18 | CC1(C)CC(=O)CC(C)(C)N1 | inactive | 
19 | CCC(=O)O[C@@H]1C[C@H]2CC[C@]1(C)C2(C)C | inactive | 
20 | S=c1[nH][nH]c(=S)s1 | inactive | 
21 | CCCCCCCCCCCC(=O)OCC | inactive | 
22 | CCCCCCCCCCCCCCCCCCCl |  | 21.3% [at 8.39 µM]
23 | CCCC(=O)OCc1ccccc1 | inactive | 
24 | O=C(O)c1ccccc1-n1cc(C(=O)O)c(=O)c2cc(Nc3c(F)cc(F)cc3Cl)c(Cl)cc21 | inactive | 
25 | CCCCCCCCS | inactive | 
26 | CCCOC(C)=O | inactive | 
27 | C[C@@H](O)[C@H]1C(=O)N2C(C(=O)O)=C(S[C@@H]3CN[C@H](CNS(N)(=O)=O)C3)[C@H](C)[C@H]12 | inactive | 
